Data on 15 compounds can be found in PubChem BioAssay (EPA / NIEHS).

Inconclusive results are not listed. Some compounds were tested as several samples or in several runs, with calls that do not always agree. Calls of active or inactive are those of the source. How the source made its calls: active means hit-call score of the fitted dose curve at least 0.9, where 1 is the maximum; inconclusive means response in the unintended direction; inactive means score below 0.9.

Assay [1] can be described thus: TOX21_p53_BLA_p2_viability: Viability Assessment in the Tox21 HCT-116 p53 Agonism Beta-lactamase Assay, Phase 2 (AID 2283591).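 Further: compound exposure lasted 16 h at 37 °C; actives lower the ATP signal meaning cytotoxicity.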 An outline of the steps:
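HCT-116 p53-bla cells (4000/well) rested 5 h at 37C, then received compounds in DMSO (217-fold dilution) for 16 h at 37C, 5% CO2. After the CCF4 read, CellTiter-Glo was added; ATP luminescence was read after 30 min at room temperature.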

In assay [2] the target is Cellular tumor antigen p53 (Homo sapiens) (UniProt P04637). Description: TOX21_p53_BLA_p3_ratio: Tox21 HCT-116 p53 Agonism Beta-lactamase Assay, Ratio, Phase 3 (AID 2283596). The essentials:
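Cells were seeded at 4000/well, rested 5 h at 37C, then dosed with DMSO compound solutions (217-fold dilution) for 16 h. CCF4-AM substrate was loaded for 2 h at room temperature, and the 460/530 nm emission ratio was fitted for gain of signal versus DMSO.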

Assay [3] can be described thus: TOX21_p53_BLA_p4_viability: Viability Assessment in the Tox21 HCT-116 p53 Agonism Beta-lactamase Assay, Phase 4 (AID 2283597).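 Further: hits lower the luminescence signal meaning cytotoxicity.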 An outline of the steps:
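Readout: ATP luminescence (CellTiter-Glo), measured 30 min after reagent addition at RT. The reagent followed a 2 h CCF4-AM incubation, and the cells had been exposed to compound for 16 h at 37C.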

The target of assay [4] is Cellular tumor antigen p53 (Homo sapiens) (UniProt P04637). Description: TOX21_p53_BLA_p5_ratio: Tox21 HCT-116 p53 Agonism Beta-lactamase Assay, Ratio, Phase 5 (AID 2283599). An outline of the steps:
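HCT-116 cells carrying a p53-inducible beta-lactamase reporter were seeded at 4000 cells/well and dosed after 5 h with compound in DMSO (217-fold dilution). After 16 h at 37C, CCF4-AM substrate was added for 2 h, and the 460/530 nm emission ratio was scored as gain-of-signal versus DMSO.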

A short description of assay [5]: TOX21_p53_BLA_p5_viability: Viability Assessment in the Tox21 HCT-116 p53 Agonism Beta-lactamase Assay, Phase 5 (AID 2283600). The essentials:
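Workflow: seed 4000 cells per well, wait 5 h, add compounds (DMSO, 217-fold dilution), incubate 16 h, load CCF4-AM 2 h, add CellTiter-Glo, read luminescence after 30 min.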

The target in assay [6] is Cellular tumor antigen p53 (Homo sapiens) (UniProt P04637). In words: TOX21_p53_BLA_p4_ratio: Tox21 HCT-116 p53 Agonism Beta-lactamase Assay, Ratio, Phase 4 (AID 2283601). An outline of the steps: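 HCT116 cells carrying an inducible beta-lactamase reporter were plated at 4000 cells/well, rested 5 h, then exposed to compounds in DMSO (217-fold dilution) for 16 h at 37C. CCF4-AM substrate was loaded 2 h at room temperature; 460/530 nm emission ratio scored gain-of-signal versus DMSO.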

Assay [7] can be described thus: TOX21_p53_BLA_p3_viability: Viability Assessment in the Tox21 HCT-116 p53 Agonism Beta-lactamase Assay, Phase 3 (AID 2283593).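 Further: cells exposed to compound for 16 h before reading.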 The essentials:
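HCT-116 cells (4000/well) rested 5 h at 37C, then got DMSO compounds by pin tool (217-fold dilution) for 16 h at 37C, 5% CO2. After the bla read, CellTiter-Glo was added and luminescence read at 30 min, room temperature.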

The target of assay [8] is Thyroid hormone receptor alpha (Rattus norvegicus) + Thyroid hormone receptor beta (Rattus norvegicus) (UniProt P18113+P63059). In words: TOX21_TR_LUC_GH3_Antagonist_Followup: Tox21 GH3 Thyroid Hormone Receptor Antagonism Luciferase Follow-Up Assay (AID 2283942). An outline of the steps:
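In a GH3 luciferase reporter line, test chemicals spanning 92 uM to 5nM final are co-incubated 24 h with 1.0 nM T3. Activity is expressed as relative luminescence units and analysed relative to DMSO.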

The target in a further assay is THRA (gene 7067) (UniProt P10827). In words: TOX21_TRA_COA_Antagonist_Followup_ratio: Tox21 Thyroid Hormone Receptor alpha Antagonism through Coactivator Recruitment Follow-Up Assay, Ratio (AID 2283953). The essentials:
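GST-TRα LBD 2.5 nM, BSA 0.10%, + cpd; then FITC-SRC-2 peptide 200 nM + Tb-anti-GST Ab 2 nM. TR-FRET ratio 520/495 nm. Norm: DMSO = 0%, T3 = 100%.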

The nature of assay [9]: TOX21_TRB_BLA_Antagonist_Followup_viability: Viability Assessment in the Tox21 Thyroid Hormone Receptor beta Antagonism Beta-lactamase (BLA) Follow-Up Assay (AID 2283961). An outline of the steps:
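TRβ-bla HEK293T (human TRβ LBD fused to GAL4 DBD), 3,000 cells/well, 2% charcoal-stripped FBS, phenol red-free medium; 18 h compound exposure, 37C; CellTiter-Glo 30 min RT; luminescence, loss-of-signal readout.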

A further assay has as its target THRB (gene 7068) (UniProt P10828). Description: TOX21_TRB_COA_Antagonist_Followup_ratio: Tox21 Thyroid Hormone Receptor beta Antagonism through Coactivator Recruitment Follow-Up Assay, Ratio (AID 2283967). An outline of the steps: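 Coactivator (SRC-2) recruitment to purified GST-TRβ ligand-binding domain is monitored by terbium-to-fluorescein energy transfer, emission ratio 520:495 nm. DMSO wells define 0% and T3 wells 100% activity.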

Assay [10] in a line: TOX21_TR_RXR_BLA_Antagonist_Followup_viability: Viability Assessment in the Tox21 Thyroid Hormone Receptor beta Retinoid X Receptor alpha (RXRa) Antagonism Beta-lactamase (BLA) Follow-Up Assay (AID 2283979). The essentials:
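RXRa-UAS-bla HEK293T cells seeded 2,500/well in phenol red-free DMEM with 2% charcoal-stripped FBS, attached 5 h, then exposed to compounds at 11 concentrations in triplicate for 16 h at 37C/5% CO2. Viability read by CellTiter-Glo ATP luminescence; bidirectional fit versus DMSO.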

Cellular tumor antigen p53 (Homo sapiens), sequence (P04637 whole entry, looked up): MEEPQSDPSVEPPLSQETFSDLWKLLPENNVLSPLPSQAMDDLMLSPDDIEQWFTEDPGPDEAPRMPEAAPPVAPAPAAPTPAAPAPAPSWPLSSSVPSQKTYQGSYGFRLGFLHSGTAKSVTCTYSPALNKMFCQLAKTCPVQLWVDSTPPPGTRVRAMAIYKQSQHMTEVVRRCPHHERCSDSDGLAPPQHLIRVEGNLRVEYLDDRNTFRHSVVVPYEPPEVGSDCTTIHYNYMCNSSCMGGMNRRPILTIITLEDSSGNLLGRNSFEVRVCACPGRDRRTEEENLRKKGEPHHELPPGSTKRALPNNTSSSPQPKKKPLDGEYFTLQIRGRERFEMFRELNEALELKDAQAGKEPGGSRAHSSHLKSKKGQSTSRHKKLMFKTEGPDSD
THRA (gene 7067), sequence (P10827 whole entry, looked up, the tested form may be a part): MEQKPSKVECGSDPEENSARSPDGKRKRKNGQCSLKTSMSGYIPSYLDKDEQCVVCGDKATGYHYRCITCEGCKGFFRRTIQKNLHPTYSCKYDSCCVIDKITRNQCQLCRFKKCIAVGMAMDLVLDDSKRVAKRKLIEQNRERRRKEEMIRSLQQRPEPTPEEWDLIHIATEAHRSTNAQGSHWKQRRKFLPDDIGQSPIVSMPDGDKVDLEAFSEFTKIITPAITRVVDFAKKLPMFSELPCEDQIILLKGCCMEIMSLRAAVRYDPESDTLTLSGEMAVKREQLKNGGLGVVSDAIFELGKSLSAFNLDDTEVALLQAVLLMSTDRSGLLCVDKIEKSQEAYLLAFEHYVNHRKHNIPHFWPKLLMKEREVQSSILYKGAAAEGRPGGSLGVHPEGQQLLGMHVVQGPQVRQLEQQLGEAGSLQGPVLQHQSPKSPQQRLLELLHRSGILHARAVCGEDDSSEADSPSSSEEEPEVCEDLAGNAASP
THRB (gene 7068), sequence (P10828 whole entry, looked up, the tested form may be a part): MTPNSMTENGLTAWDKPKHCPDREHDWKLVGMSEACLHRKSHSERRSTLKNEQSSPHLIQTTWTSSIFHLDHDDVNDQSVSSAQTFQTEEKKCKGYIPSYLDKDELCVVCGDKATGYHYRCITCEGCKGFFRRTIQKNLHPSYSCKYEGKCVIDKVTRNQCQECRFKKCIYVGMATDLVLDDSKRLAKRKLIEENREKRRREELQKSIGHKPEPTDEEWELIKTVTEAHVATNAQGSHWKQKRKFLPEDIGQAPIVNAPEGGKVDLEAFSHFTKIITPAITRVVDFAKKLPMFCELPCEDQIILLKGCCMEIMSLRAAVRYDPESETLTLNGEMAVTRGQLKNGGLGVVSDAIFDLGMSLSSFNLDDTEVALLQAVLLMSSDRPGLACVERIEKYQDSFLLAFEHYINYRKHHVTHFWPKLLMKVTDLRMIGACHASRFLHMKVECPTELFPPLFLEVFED

In the case of `CCCC(=O)OC(=O)CCC`, the compound was classed as inactive in assay [1], in assay [2], in assay [3], in assay [4], in [5] and in [6].

Take `COc1ccc(C(=O)CCC(=O)O)c2ccccc12`: the call in assay [1], in assay [7] and in assay [5] was inactive.

As for `CCOC(=O)[C@@H](N)CS`, the call in [1], in [7], in assay [5] and in [6] was inactive.

`O=C(Nc1ccc(O)cc1)c1ccccc1O`: the result in [1], in assay [2] and in assay [3] was inactive.

Turning to `BrC/C=C/CBr`, the outcome in assay [1], in assay [2], in [3], in [4] and in [5] was inactive.

In the case of `CCC(C)SSC(C)CC` (stereo unspecified), the outcome in [1], in assay [2], in [3], in assay [4], in [5] and in assay [6] was inactive.

On to `CC[C@@]1(O)C[C@@H]2CN(CCc3c([nH]c4ccccc34)[C@@](C(=O)OC)(c3cc4c(cc3OC)N(C)[C@H]3[C@@](O)(C(=O)OC)[C@H](OC(C)=O)[C@]5(CC)C=CCN6CC[C@]43[C@@H]65)C2)C1`, for which the call (in [1]; in assay [2]; in assay [3]; in assay [4]; in assay [5]; in the assay with THRA (gene 7067)) was inactive. Also, the call (in assay [9]; in the assay with THRB (gene 7068); in assay [10]) was inactive. Besides, the figures for the AC50 in assay [4] and in [8] were 0.0173 µM (active) and 17.5 µM (active), respectively.

With `CC(C)Cc1nccs1`, the result in [1], in [2], in [3] and in [4] was inactive.

Regarding `Cc1ncc(CO)c(CN)c1O`, the compound was classed as inactive in assay [1], in assay [2], in assay [3], in assay [4], in assay [5] and in [6].

As for `O=C(CCc1ccc(O)cc1)c1c(O)cc(O)cc1O`, the outcome in [1], in assay [7], in assay [5] and in assay [6] was inactive.

With `BrCCCCCBr`, the outcome in [1], in [2], in assay [3], in assay [4], in assay [5] and in assay [6] was inactive.

For `O=C(O)CNCC(=O)O`, the compound was classed as inactive in [1], in [2], in assay [3], in assay [4] and in assay [5].

In the case of `C[C@@]12CCC[C@H]1[C@@H]1CC[C@H]3C[C@@H](O)CC[C@]3(C)[C@H]1CC2`, the result in [1] and in assay [2] was inactive.

Take `O=[N+]([O-])c1ccccc1CCO`: the call in [1], in [2], in [3], in assay [4] and in [5] was inactive.

Regarding `CN(C)CC/C=C1/c2ccccc2COc2ccc(CC(=O)O)cc21`, the result in [1], in assay [2], in assay [3], in assay [4], in assay [5] and in assay [6] was inactive.
